# A number with no mark means an inactive call. Results filed as inconclusive are left out. A call without a number means that no potency is given here. The source made the active and inactive calls. Unless noted, calls follow the shape of the dose curve; as a rule, active = well fitted curve in the direction sought with a large enough effect in the repeat runs; inconclusive = weak or mixed curves; inactive = no such curve, though single readings can be large; an effect the other way counts as inactive or inconclusive.
# What was measured:
# [1] = qHTS assay to identify small molecule agonists of the hypoxia (HIF-1) signaling pathway (AID 1224846; active = well fitted activation curve with a large enough effect in the signal ratio in the repeat runs, not every such curve was filed as active; the % refers to the signal ratio)
# How it was run: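 ME-180 HRE-bla reporter cells; compounds in DMSO, 17 h at 37C; read-out beta-lactamase via CCF4-AM FRET.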
# [2] = qHTS assay to identify small molecule agonists of H2AX - cell viability counter screen (AID 1224847; calls by dose curve; also: nearly all actives have a fitted effect of over 30% in size; also: potency is read from the fitted curve at half-maximal effect)
# How it was run: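 Quantitative HTS viability measurement: CHO-K1 wild-type cells in serum (10% FBS) medium, short 3 hr drug exposure at 37C with 0.76% DMSO, CellTiter-Glo luminescent detection.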
# [3] = qHTS assay to identify small molecule antagonists of the estrogen related receptor (ERR) signaling pathway from Tox21 library (AID 1224848); also: nearly all actives have a fitted effect of over 50% in size; also: potency is read from the fitted curve at half-maximal effect
# How it was run: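 Luciferase luminescence (ONE-Glo, 30 min room temperature) was the read-out. Cells of the NTP-supplied ERR line, 2,000 per well, were given 6 h at 37 C before compound addition in DMSO and 18 h exposure at 37 C.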
# [4] = qHTS assay to identify small molecule agonists of the estrogen related receptor (ERR) signaling pathway from Tox21 library (AID 1224849; calls by dose curve; also: nearly all actives have a fitted effect of over 15% in size); conditions: ERR reporter cell line, ONE-Glo luciferase, 18 h; at 92.4 µM (top of the series) unless noted
# How it was run: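 Luciferase activity in ERR pathway reporter cells served as the agonist readout; exposure lasted 18 h at 37 C, with ONE-Glo detection after 30 min at room temperature.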
# [5] = qHTS RealTime-Glo MT Cell Viability Assay in HepG2 cells - 24 hour (AID 1224867); also: nearly all actives have a fitted effect of over 50% in size; also: potency is read from the fitted curve at half-maximal effect
# How it was run: (§1)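 Luminescence read-out: viable HepG2 cells reduce a prosubstrate to a NanoLuc substrate, giving a signal proportional to live cell number. Reads taken at 0, 8, 16, 24, 32 and 40 h of compound exposure at 37 C.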
# [6] = qHTS RealTime-Glo MT Cell Viability Assay in HEK293 cells - 32 hour (AID 1224868); also: nearly all actives have a fitted effect of over 50% in size; also: potency is read from the fitted curve at half-maximal effect
# How it was run: (§2)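 Nonlytic real-time viability readout: viable cells convert prosubstrate to NanoLuc substrate, giving luminescence proportional to live cell number. HEK293, 600 cells/well, compound added after 5 h, continuous culture at 37 C.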
# [7] = qHTS RealTime-Glo MT Cell Viability Assay in HepG2 cells - 40 hour (AID 1224870); also: nearly all actives have a fitted effect of over 50% in size; also: potency is read from the fitted curve at half-maximal effect
# How it was run: (§3)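 Real-time viability: cells seeded at 600 per well together with NanoLuc and cell-permeant prosubstrate, compounds added after 5 h incubation. Luminescence tracked at 0, 8, 16, 24, 32 and 40 h of exposure.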
# [8] = qHTS RealTime-Glo MT Cell Viability Assay in HepG2 cells - 8 hour (AID 1224873); also: nearly all actives have a fitted effect of over 55% in size; also: potency is read from the fitted curve at half-maximal effect
# How it was run: as §3
# [9] = qHTS RealTime-Glo MT Cell Viability Assay in HEK293 cells - 40 hour (AID 1224874); conditions: RealTime-Glo luminescence; max response: hits give low values; also: nearly all actives have a fitted effect of over 50% in size; also: potency is read from the fitted curve at half-maximal effect
# How it was run: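 Kinetic, non-lysing viability readout. Seed HEK293 (600/well) with reagent, incubate 5 h at 37 C/5% CO2, pin 23 nL compound in DMSO, incubate at 37 C, read luminescence at 0, 8, 16, 24, 32, 40 h.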
# [10] = A CellTox Green Cytotoxicity Assay to monitor cytotoxicity in HEK293 cells - 24 hour (AID 1224875); also: nearly all actives have a fitted effect of over 45% in size; also: potency is read from the fitted curve at half-maximal effect
# How it was run: (§4)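 Real-time, in one plate: 600 HEK293 cells/well with dead-cell DNA dye, pinned compound after 5 h, 37 C incubation over 40 h; viable cells give no appreciable fluorescence.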
# [11] = A CellTox Green Cytotoxicity Assay to monitor cytotoxicity in HepG2 cells - 16 hour (AID 1224876); also: nearly all actives have a fitted effect of over 45% in size; also: potency is read from the fitted curve at half-maximal effect
# How it was run: (§5)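 Cytotoxicity was tracked as dead-cell DNA fluorescence in HepG2 cells treated with test compounds at 37 C; each time-point value comes from one kinetic series spanning 0, 8, 16, 24, 32 and 40 h.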
# [12] = qHTS RealTime-Glo MT Cell Viability Assay in HepG2 cells - 32 hour (AID 1224877); also: nearly all actives have a fitted effect of over 55% in size; also: potency is read from the fitted curve at half-maximal effect
# How it was run: as §1
# [13] = A CellTox Green Cytotoxicity Assay to monitor cytotoxicity in HepG2 cells - 24 hour (AID 1224878); also: nearly all actives have a fitted effect of over 45% in size; also: potency is read from the fitted curve at half-maximal effect
# How it was run: as §5
# [14] = A CellTox Green Cytotoxicity Assay to monitor cytotoxicity in HepG2 cells - 40 hour (AID 1224879); also: nearly all actives have a fitted effect of over 40% in size; also: potency is read from the fitted curve at half-maximal effect
# How it was run: as §5
# [15] = qHTS assay to identify small molecule agonists of the hypoxia (HIF-1) signaling pathway - cell viability counter screen (AID 1224844; calls by dose curve; also: nearly all actives have a fitted effect of over 50% in size; also: potency is read from the fitted curve at half-maximal effect)
# How it was run: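 In this counter screen, HRE-bla ME-180 cell viability after 17 hrs of compound exposure at 37C was read by CellTiter-Glo luminescence, multiplexed with the beta-lactamase reporter measurement.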
# [16] = A CellTox Green Cytotoxicity Assay to monitor cytotoxicity in HEK293 cells - 0 hour (AID 1224869); also: nearly all actives have a fitted effect of over 50% in size
# How it was run: as §4
# [17] = A CellTox Green Cytotoxicity Assay to monitor cytotoxicity in HEK293 cells - 40 hour (AID 1224871); also: nearly all actives have a fitted effect of over 45% in size; also: potency is read from the fitted curve at half-maximal effect
# How it was run: as §4
# [18] = qHTS RealTime-Glo MT Cell Viability Assay in HEK293 cells - 16 hour (AID 1224872); also: nearly all actives have a fitted effect of over 50% in size; also: potency is read from the fitted curve at half-maximal effect
# How it was run: as §2
# [19] = qHTS assay to identify small molecule agonists of H2AX (AID 1224845; active = well fitted activation curve with a large enough effect in the signal ratio in the repeat runs, not every such curve was filed as active; the % refers to the signal ratio)
# How it was run: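 Phospho-H2AX Ser139 measured by HTRF (ex 320 nm; em 665 and 620 nm) after 24 hr antibody incubation. Compounds, 15 concentrations, 0.76% DMSO, were applied to CHO-K1 cells for 3hr at 37C before lysis.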
SMILES,outcome [1],Potency [2],Potency [3],"activity change, positive = activation [4]",Potency [5],Potency [6],Potency [7],Potency [8],max response [9] [%],Potency [10],Potency [11],Potency [12],Potency [13],Potency [14],Potency [15],Potency [16],Potency [17],Potency [18],Potency [19],Potency [9]
CC1=C(Br)C(=O)C(Br)=C/C1=C(/c1ccccc1S(=O)(=O)O)c1cc(Br)c(O)c(Br)c1C,inactive,21.7 µM (active),18.6 µM (active),-55.4% [at 42.5 µM],inactive,inactive,inactive,inactive,1.66,inactive,inactive,inactive,inactive,inactive,,,,,,
Cc1ccc(OC(=O)c2ccccc2O)cc1,inactive,,inactive,2.99%,inactive,inactive,inactive,inactive,-11.7,inactive,inactive,inactive,inactive,inactive,inactive,inactive,49 µM (active),inactive,,
O=C1Cc2ccccc2N1c1c(Cl)cccc1Cl,inactive,,48.6 µM (active),-43.8%,inactive,24.5 µM (active),inactive,inactive,,inactive,inactive,inactive,,,,inactive,inactive,,inactive,21.9 µM (active)
CCCCCCCCCCCCCCN(CCO)CCO,,89.8 µM (active),61.1 µM (active),-78.9%,21.9 µM (active),21.9 µM (active),17.4 µM (active),54.9 µM (active),,43.6 µM (active),49 µM (active),19.5 µM (active),24.5 µM (active),13.8 µM (active),49 µM (active),inactive,38.9 µM (active),49 µM (active),,19.5 µM (active)
CC(=O)N/N=C/c1ccc([N+](=O)[O-])o1,inactive,,inactive,-10.2% [at 42.5 µM],inactive,inactive,inactive,inactive,8,inactive,,inactive,inactive,,,,inactive,,,
CCOC(=O)c1ccc(I)cc1,inactive,inactive,inactive,-4.74%,inactive,,inactive,inactive,-24.8,35 µM (active),inactive,inactive,inactive,inactive,,,35 µM (active),,,
CCCCCCCC/C=C\CCCCCCCCCCCC(=O)O,inactive,inactive,,,inactive,,inactive,inactive,,inactive,,inactive,inactive,inactive,,inactive,inactive,inactive,inactive,
c1cc(N(CC2CO2)CC2CO2)ccc1Cc1ccc(N(CC2CO2)CC2CO2)cc1 (stereo not drawn),,inactive,21.7 µM (active),-66.1%,,34.7 µM (active),,,,inactive,inactive,,,,,inactive,49 µM (active),43.6 µM (active),,24.5 µM (active)
CCOc1cccc(-n2cc(C(=O)N3CCN(c4cc(C(=O)O)c5ccccc5c4)CC3)nc2-c2ccc(C)cc2)c1,inactive,,,-37.7%,inactive,inactive,inactive,inactive,7.68,inactive,inactive,inactive,inactive,inactive,,inactive,inactive,inactive,,
CCOC(=O)[C@H](CCc1ccccc1)N[C@@H](C)C(=O)N(CC(=O)O)C1Cc2ccccc2C1,inactive,inactive,,,inactive,inactive,inactive,inactive,5.01,inactive,inactive,inactive,inactive,inactive,7.56 µM (active),inactive,inactive,inactive,,
C=C(C)C(=O)OCCOCCOC(=O)C(=C)C,inactive,inactive,inactive,6.4%,inactive,inactive,inactive,inactive,1.33,inactive,inactive,inactive,inactive,inactive,inactive,inactive,inactive,inactive,,
Oc1cc2c(cc1O)[C@H]1c3ccc(O)c(O)c3OC[C@@]1(O)C2,inactive,,49.2 µM (active),-31.7%,49.6 µM (active),inactive,,39.4 µM (active),-26.5,49.6 µM (active),,55.6 µM (active),inactive,,inactive,inactive,,,,
CC1(CN2CCC(n3c(=O)[nH]c4ccccc43)CC2)OCc2ccccc2-n2cccc21 (stereo not drawn),,,,,,19 µM (active),inactive,,,inactive,inactive,,inactive,,23.9 µM (active),inactive,,10.7 µM (active),inactive,19 µM (active)
C=CC(=O)[O-].C=CC(=O)[O-].[Zn+2],inactive,inactive,,,inactive,inactive,inactive,inactive,0.547,inactive,inactive,inactive,inactive,inactive,,inactive,,inactive,inactive,
O=C1NCCN1CCO,inactive,inactive,,,inactive,inactive,inactive,inactive,15.9,inactive,inactive,inactive,inactive,inactive,inactive,inactive,inactive,inactive,,
